Compound activity (PubChem BioAssay)
This is a sample that favours compounds with a hit; in the whole collection about 1.6% have one here.
gsp ag = agonists of gsp mutant (McCune-Albright syndrome); gsp mutant cells, cAMP HTRF, 30 min; AID 624287; hit rate 0.13% among 340,000; Potency, µM (titrated, usually from 76.9 µM), inactives show at the top dose activation (cAMP increase), usual class: activators; active = well fitted activation curve with a large enough effect; inconclusive = small, poorly fitted or top-dose-only effect, or another doubt; inactive = no such curve, though single readings can be large or run the other way; cell line not stated here;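 also: phosphodiesterase inhibitor Ro 20-1724 added with compounds to block cAMP breakdown; potency is read from the fitted curve at half-maximal effect; nearly all actives have a fitted effect of over 60% in size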
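Cells in DMEM/10% FBS with G418 were pretreated with compounds in DMSO plus […] (300 uM stock) for 30 min at 37C. cAMP was measured by HTRF (cAMP-d2 plus anti-cAMP antibody-K) after 30 min at room temperature.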
gsp antagonist = antagonists of gsp mutant (McCune-Albright syndrome); AID 624288; hit rate 0.4% among 340,000; gsp-mutant cells, cAMP HTRF, 30 min; Potency, µM (series often up to 76.9 µM), without a hit: top-dose activity change, negative = inhibition, most hits filed as inhibitors; calls by dose curve; cell line not stated here;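 also: intracellular cAMP measured with PDE inhibitor Ro 20-1724 present during compound exposure; potency is read from the fitted curve at half-maximal effect; % is scaled to controls: 0 for no effect and ±100 for the full control effect; nearly all actives have a fitted effect of over 65% in size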
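Cells in G418 medium, seeded 16-24 h, 37C; buffer exchange to DPBS + 1 mM CaCl2, 0.5 mM MgCl2, 0.05% BSA; cpds in DMSO + […] (300 uM stock), 30 min 37C; HTRF cAMP detection.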
Giardia kill = Giardia lamblia killing | hit rate 0.15% among 340,000 | Giardia lamblia trophozoite viability | activity change, % at 7.66 µM, hits read low; in the data active = activity change below about -80%; inconclusive = between about -30% and that limit;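 also: parasites exposed to compound for two days anaerobically before the ATP read; % is scaled to controls: 0 for no effect and ±100 for the full control effect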
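Giardia trophozoites, 100 cells per well, were exposed to compounds for 48 hrs at 37 deg C under anaerobic conditions; viability was then read as ATP content by bioluminescence after 15-30 min at room temperature.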
FBPA coupling cs = counter-screen for Giardia aldolase inhibitors: coupling enzyme system; coupling enzyme system counterscreen, AmpLite Red fluorescence; activity change, negative = inhibition, % at 58.2 µM, hits read low; hit rate 0.67% among 290,000; AID 2472; in the data active = activity change below about -30%; also: % is scaled to controls: 0 for no effect and ±100 for the full control effect
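Final compound at 57.5 uM, incubated 10 min at RT with coupling enzyme reagent (glyceraldehyde-3-phosphate), then 20 min with substrate and AmpLite Red detection. Fluorescence read at 525/598 nm; tests interference with the coupling assay, not aldolase inhibition.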
RXFP1 ag = agonists of human relaxin receptor RXFP1. HEK293T-RXFP1 cAMP TR-FRET, 30 min; response scale: percent of porcine relaxin response, buffer zero. Q9HBX9. hit rate 0.3% among 370,000. Potency, µM (doses to about 57.5 µM), for inactives: at the top dose activation, actives largely listed as activators; active = well fitted activation curve with a large enough effect; inconclusive = small, poorly fitted or top-dose-only effect; also: potency is read from the fitted curve at half-maximal effect; % is scaled to controls: 0 for no effect and ±100 for the full control effect; nearly all actives have a fitted effect of over 60% in size
Target sequence (Q9HBX9 whole entry, looked up): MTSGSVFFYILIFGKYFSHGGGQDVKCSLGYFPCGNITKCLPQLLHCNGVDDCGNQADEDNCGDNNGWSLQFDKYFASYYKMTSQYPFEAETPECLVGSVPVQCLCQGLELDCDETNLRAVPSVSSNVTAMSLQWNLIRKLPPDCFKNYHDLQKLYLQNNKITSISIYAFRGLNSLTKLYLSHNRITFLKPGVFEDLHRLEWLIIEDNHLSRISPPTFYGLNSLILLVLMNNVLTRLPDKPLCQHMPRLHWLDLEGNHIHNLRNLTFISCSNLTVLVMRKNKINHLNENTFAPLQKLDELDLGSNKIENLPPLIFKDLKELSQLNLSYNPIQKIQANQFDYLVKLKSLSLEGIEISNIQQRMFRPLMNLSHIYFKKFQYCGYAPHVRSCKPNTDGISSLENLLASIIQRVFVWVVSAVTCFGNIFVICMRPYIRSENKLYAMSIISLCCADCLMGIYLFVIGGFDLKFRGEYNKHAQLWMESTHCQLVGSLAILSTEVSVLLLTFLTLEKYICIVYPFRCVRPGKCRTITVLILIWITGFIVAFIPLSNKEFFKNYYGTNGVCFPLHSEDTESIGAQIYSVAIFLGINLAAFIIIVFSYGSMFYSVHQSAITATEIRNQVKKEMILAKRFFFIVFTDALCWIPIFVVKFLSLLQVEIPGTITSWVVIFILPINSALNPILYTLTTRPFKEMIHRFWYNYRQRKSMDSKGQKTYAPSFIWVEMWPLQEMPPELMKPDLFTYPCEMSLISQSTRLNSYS
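HEK293T cells stably expressing RXFP1 were pretreated with the PDE4 inhibitor Ro 20174, exposed to compounds for 30 min at 37C, lysed, and cAMP was read by TR-FRET. Data normalized to buffer (basal) and 29 nM porcine relaxin (100%).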
RXFP1 antagonist = blocks the human relaxin receptor RXFP1; Q9HBX9; HEK293-RXFP1, relaxin-stimulated cAMP HTRF, 30 min; active compounds read low; activity change, negative = inhibition, % at 57.5 µM; hit rate 0.59% among 350,000; AID 1259400;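 active = activity change of -60% or lower, but not beyond a set lower limit; inconclusive = change between -60% and -40%, or beyond the set limit; inactive = change above -40%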; also: % is scaled to controls: 0 for no effect and ±100 for the full control effect
* marks the source's active call; other numbers are inactive results; ? = inconclusive; nt = no result given; [ ] = dose if it differs, or a comment.

SMILES	gsp ag	gsp antagonist	Giardia kill	FBPA coupling cs	RXFP1 ag	RXFP1 antagonist
CCOc1ccc(OCC)c(NC(=O)c2csc3c2CCCC3)c1	nt	nt	nt	nt	1%	?
COc1ccc(CNC(=O)CCNS(=O)(=O)c2ccc3c(c2)CCCC(=O)N3)cc1	nt	nt	nt	nt	-3%	nt
Cc1cc(/C=N/n2cnnc2)c(C)n1-c1ccc(OCc2ccc(F)cc2)cc1	4%	2%	-17	1	0%	-68*
CC(=O)c1coc2c1cc(O)c1ccccc12	?	2%	13	-33*	0%	0
CCN(CC)S(=O)(=O)c1ccc(Cl)c(NC(=O)CSc2cccc[n+]2[O-])c1	8.9µM*	12%	-7	3	25µM*	-1
CCN(CC)CCCN1C=C2C(=O)C(C)(OC(=O)c3cccs3)C(=O)C=C2C=C1CCCC(=O)OC (stereo not given)	nt	nt	nt	-1	nt	nt
CCOC(=O)c1cc(-c2ccccc2)n(CCCC(=O)Nc2ccc(CC)cc2)c1C	nt	nt	nt	nt	-1%	-18
O=C(CN1C(=O)S/C(=C\c2cc(Cl)c(O)c(Cl)c2)C1=O)Nc1ccccc1	-32%	40µM*	-14	13	0%	-27
COc1ccc(NC(=O)c2cc(-c3ccccc3)nc3c2cnn3C(C)C)cc1	17%	28µM*	-1	nt	2%	-16
Cc1ccc(C(=O)COC(=O)CN2C(=O)C3C4CC(C(Br)C4Br)C3C2=O)cc1 (stereo not given)	?	-1%	12	0	0%	-6
Cc1ccc(C(=O)NCC(=O)OCC(=O)c2ccc(Br)s2)cc1	14µM*	11%	9	nt	?	0
CC(=O)c1cccc(NC(=O)Nc2ccc3c(c2)N(C)C(=O)CS3)c1	-6%	?	4	-5	1%	-72*
CC(C)(C)OC(=O)NCCCCC1=CC2=CC(=O)C(C)(OC(=O)C3CCCC3)C(=O)C2=CO1 (stereo not given)	nt	nt	nt	5	nt	nt
CCCCCCC(O)(c1ccccc1)C(CN1CCOCC1)c1ccccc1 (stereo not given)	-41%	-4%	31	-1	0%	?
Cn1c(=O)n2n(c1=O)[C@H]1[C@H](O)[C@H]3O[C@@H]3/C(=N/OC[C@@H](O)COCc3ccco3)[C@@H]1CC2	nt	nt	nt	6	nt	nt
COc1ccc(S(=O)(=O)/N=C2\C=C(Nc3ccc(O)cc3)C(=O)c3ccccc32)cc1	-3%[15.4 µM]	-7%	-5	-32*	-11%	5
NC(=O)CC(NC(=O)Cc1cccc2ccccc12)c1ccc(N2CCCCCCC2)c([N+](=O)[O-])c1 (stereo not given)	-5%	50µM*	-8	3	-1%	nt
Cc1ccc(C)c(CN2C(=O)COc3ccc(C(=O)c4ccccc4C(=O)O)cc32)c1	?	-1%	17	-35*	-3%	-13
Nc1ccc(NC(=O)c2cc(Cl)ccc2O)c(Cl)c1	nt	nt	-17	nt	nt	nt
CCCCCn1c(=O)[nH]c2cc(C(=O)N3CCN(c4cccc(Cl)c4)CC3)ccc2c1=O	nt	nt	nt	nt	3%	nt
CC(=O)Nc1ccc(NC(=O)c2cc(-c3cc(C)cc(C)c3O)n[nH]2)cc1	-9%	-5%	16	-1	-4%	-5
O=C(CCN1C(=O)/C(=C/c2cccs2)SC1=S)Nc1ccc(O)cc1	11%	1%	-8	0	4%	-9
CCOc1ccc(S(=O)(=O)N(C(=O)c2ccco2)c2cc3sc(=O)oc3c3ccccc23)cc1	24%	-13%	-9	-6	6%	-68*
O=C(O)Cn1cnnn1	nt	nt	nt	nt	nt	3
CCn1c(SCC(=O)Nc2nccs2)nnc1-c1ccc(S(=O)(=O)N2CCCCCC2)cc1	20%	40µM*	-8	4	1%	8
SMILES	gsp ag	gsp antagonist	Giardia kill	FBPA coupling cs	RXFP1 ag	RXFP1 antagonist
COc1cc(CCC(=O)Nc2ccc(Cl)c(C(F)(F)F)c2)cc(OC)c1OC	?	-28%	-14	-1	3%	-12
COc1ccc(C(=O)Nc2ccc(Cl)c(S(=O)(=O)Nc3ccccc3OC)c2)cc1	-21%	-26%	10	-2	1%	5
CN(C)c1nc(N)nc(/C(C#N)=C/C2CC3C=CC2C3)n1 (stereo not given)	0%	8%	5	-33*	0%	-5
C=CCN(C(=O)C1CC(=O)N(C2CCCC2)C1)c1nc(-c2ccc(S(C)(=O)=O)cc2)cs1 (stereo not given)	5%	40µM*	0	nt	1%	-27
CC(=O)OCCCN1c2ccccc2Nc2nnc(-c3ccccc3)cc21	-11%	40µM*	-13	-5	0%	-4
Cc1cc(=O)cc(C)n1-c1ccccc1N	0%	5%	-7	2	-1%	-2
N#CC1=C(N)Oc2cc(O)c(C=Nc3ccccc3)cc2C1c1ccccc1 (stereo not given)	-3%	-34%	0	3	3%	3
CCOC(=O)c1nnc(-c2ccc(C)cc2)nc1N1CCSCC1	8%[15.4 µM]	-15%	14	2	0%	-68*
Cc1ccc(C)c(OCCC(=O)OCC(=O)N(C)c2c(N)n(Cc3ccccc3)c(=O)[nH]c2=O)c1	4%[15.4 µM]	7%	?	nt	1%	-64*
Cc1ccc(NS(=O)(=O)c2cc(N)ccc2Cl)c(C)c1	-16%	-4%	-11	-33*	-2%	15
CCCCCC(O)(c1ccccc1)C(CN1CCOCC1)c1ccccc1 (stereo not given)	-22%	0%	6	0	0%	-64*
O=C(N/N=C/c1cccnc1)c1ccccc1OCc1ccc(Br)cc1	-22%[15.4 µM]	-35%	-9	-38*	1%	3
Cn1nnc(NC(=S)NC(=O)c2ccco2)n1	24%	6%	-3	-43*	-1%	16
CNC(=O)c1cnn(-c2nc(N)c3ncn([C@@H]4O[C@H](CO)[C@@H](O)[C@H]4O)c3n2)c1	nt	nt	nt	nt	nt	7
Cc1oc2c(c1C(=O)c1ccc(Cl)cc1)C(=O)C(=O)c1ccccc1-2	-29%	56µM*	9	-79*	3%	10
COC(=O)C1=C(C)N(Cc2ccccc2)[C@]23O[C@](C(=O)OC)(C(=O)N2C1c1ccccc1)C(C(=O)OC)C3C(=O)OC (stereo not given in full)	nt	nt	nt	3	nt	nt
O=C(CN1CCN(C(=O)c2ccc(-c3nc4ccccc4s3)o2)CC1)Nc1ccc(F)cc1	-51%	45µM*	-14	nt	0%	-17
N#CC1=C2SCN(Cc3ccccc3)CN2C(=O)CC1c1ccc2c(c1)OCO2 (stereo not given)	-28%	-7%	5	-32*	0%	-20
Cc1cc(C)c(S(=O)(=O)N2CCOC2CNC(=O)C(=O)NCCCN2CCOCC2)c(C)c1 (stereo not given)	-2%	1%	21	nt	1%	3
O=C(O)Cc1ccc2c(c1)C(=O)c1ccccc1CO2	nt	nt	nt	nt	nt	-22
Cc1cc2cc(C(c3nnnn3Cc3ccccc3)N3CCc4ccccc43)c(=O)[nH]c2cc1C (stereo not given)	8%	-10%	15	-45*	0%	4
